Screening data from PubChem.
Hits are enriched below; roughly 3.4% of the tested compounds scored in any of these assays.
GPR151 ag – human GPR151 activation. PathHunter beta-arrestin GPR151 cells, luminescence. activation, % at 11.2 µM. hit rate 1% among 650,000. AID 1508602; in the data active = activation above about 4.9%;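 also: 0% = median of compound wells and 100% = cells with positive control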
TEAD-YAP inh – TEAD-YAP interaction inhibition. HEK-TIYL cells, TEAD-Gal4/YAP UAS-luciferase luminescence. inhibition, % at 9.12 µM. hit rate 1.4% among 640,000; in the data active = inhibition above about 32%;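 also: 0% = median of test compound wells and 100% = reference inhibitor wells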
MITF primary – inhibitors of human MITF; O75030; AlphaScreen MITF homodimerization, bead proximity signal; inhibition, % at 2.6 µM; hit rate 0.91% among 650,000; AID 1259374; in the data active = inhibition above about 50%;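 also: 0% = vehicle wells with protein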
FBW7 act – human FBW7 E3 ligase activation, primary screen. normalized activity (activation), % at 26.1 µM. AlphaScreen FBW7–phospho-cyclin E peptide binding, activator screen. hit rate 0.13% among 650,000. Q969H0; in the data active = normalized activity above about 1.9%;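 also: purified mutant Fbw7 with reduced substrate affinity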
Target sequence (Q969H0 whole entry, looked up): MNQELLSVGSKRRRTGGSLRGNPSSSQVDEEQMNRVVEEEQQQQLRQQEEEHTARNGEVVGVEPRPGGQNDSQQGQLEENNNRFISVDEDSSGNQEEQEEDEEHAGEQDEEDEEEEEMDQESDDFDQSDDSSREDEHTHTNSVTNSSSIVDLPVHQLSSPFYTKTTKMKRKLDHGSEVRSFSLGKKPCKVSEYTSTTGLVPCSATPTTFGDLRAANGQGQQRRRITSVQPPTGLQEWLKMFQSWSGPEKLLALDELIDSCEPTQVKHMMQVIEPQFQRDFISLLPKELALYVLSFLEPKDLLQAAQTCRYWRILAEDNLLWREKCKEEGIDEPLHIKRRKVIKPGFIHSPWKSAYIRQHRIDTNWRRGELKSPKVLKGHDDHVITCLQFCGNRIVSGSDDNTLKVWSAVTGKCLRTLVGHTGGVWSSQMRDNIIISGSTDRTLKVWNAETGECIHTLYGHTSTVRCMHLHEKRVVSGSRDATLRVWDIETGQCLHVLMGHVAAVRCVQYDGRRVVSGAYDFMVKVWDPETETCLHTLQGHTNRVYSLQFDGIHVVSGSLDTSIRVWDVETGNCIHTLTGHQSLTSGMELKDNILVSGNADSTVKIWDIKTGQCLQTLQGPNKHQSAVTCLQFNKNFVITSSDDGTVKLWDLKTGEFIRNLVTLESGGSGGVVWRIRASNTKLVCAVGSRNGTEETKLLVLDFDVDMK
GPR151 conf act – confirmation of human GPR151 activators; shares compounds with GPR151 ag; GPR151 PathHunter beta-arrestin cells, luminescence, 90 min; % of EA-reagent control over plate median; activation, % at 11.2 µM; 6,700 tested, under 10 active; AID 1508609;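 active = mean percent activation across replicates above the confirmation screen cutoff of 4.91%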
GPR119 ag – counter-screen for GPR151 activators: effect on human GPR119; shares compounds with GPR151 ag; GPR119 PathHunter beta-arrestin cells, luminescence, 90 min; 0 = compound-well median, 100 = enzyme-acceptor control; activation, % at 11.2 µM; hit rate 0.3% among 6,700;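 active = mean percent activation in the counterscreen above 29.09%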;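 also: counterscreen on off-target GPR119 to flag nonselective hits from the GPR151 activator screen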
* hit, by the source's call; / = not tested or not shown; ! = not active in a repeat.

SMILES	GPR151 ag	TEAD-YAP inh	MITF primary	FBW7 act	GPR151 conf act	GPR119 ag
COCCCNC(=O)CN1C(=O)C(C(C)C)Oc2ccc(C)cc21 (stereo not given)	6.1*	4	2	0	0	13
O=C(NCc1ccco1)/C(=C/c1ccc(Cl)cc1)NC(=O)c1ccco1	5.7*	-2	1	0	0	3
O=C1NC(=O)C(=Cc2ccc(OC(=O)c3ccccc3Cl)cc2)C(=O)N1	5.5*	-3	-10	-1	0	3
Cc1ccc(S(=O)(=O)Nc2ccc3c(c2)OCCOCCOCCOCCOCCO3)cc1	5.2*	-9	-1	0	-1	-8
CCN1CCSc2ccc(C(=O)NCc3ccc(C)cc3)cc21	6.4*	-6	-7	0	-2	-20
CCOC(=O)/C(N=Nc1cc(Cl)c(OC)cc1OC)=C(\C)O	4.9*	6	-3	0	1	7
COc1ccc2[nH]c(C)cc(=O)c2c1	1	11	12	0	/	/
COc1cccc(/C(C)=N/NS(=O)(=O)c2ccc(Cl)cc2)c1	5.3*	-2	-23	0	1	18
C=C1CC[C@H](O)C/C1=C/C=C1\CCCC2(C)C1CCC2C(C)CCCC(C)C (stereo not given in full)	1	-5	11	0	/	/
Cc1ccc(CN2CCNC(=O)C2CC(=O)NCCc2cccnc2)o1 (stereo not given)	1	1	12	0	/	/
CC(C)NC(=O)CSc1nnc(-c2cccnc2)n1CCc1ccccc1	9.5*	4	6	0	2	13
CN1C(=O)C(O)(CC(=O)c2ccc3ccccc3c2)c2ccccc21 (stereo not given)	0	-2	5	0	/	/
COc1ccc(C(=O)N=c2sc3cc4c(cc3n2C)OCO4)cc1OC	0	-5	1	0	/	/
COc1ccc(C2CC(=O)C3=C(C2)NC(C)=C(C(=O)OC2CCCCC2)C3c2ccc([N+](=O)[O-])cc2)cc1OC (stereo not given)	1	7	14	0	/	/
Cc1ccc(-n2c(C)cc(/C=N/Nc3ccccn3)c2C)cc1	5.5*	-19	2	0	0	9
CN1C(=O)/C(=C2\SC(=S)N(CC(=O)O)C2=O)c2ccccc21	1	-5	9	0	/	/
COc1cccc(CNC(=O)c2ccc(CNc3c(N4CCOCC4)c(=O)c3=O)cc2)c1	8.6*	-12	1	0	-1	-6
Cc1ccc2c(c1)C(=C(C#N)C#N)C=C(c1cccs1)O2	5.3*	-9	1	0	0	10
O=c1c2cnn(CCO)c2ncn1Cc1c(F)cccc1Cl	6.6*	-1	-13	0	0	5
COc1ccc2c(c1)c(CC(=O)Nc1ccc(NC(C)=O)cc1)c(C)n2C(=O)c1ccc(Cl)cc1	6.2*	/	-8	/	0	11
COC(=O)c1ccc(C2NC(=O)NC(=O)N2)cc1	1	1	1	0	/	/
COc1ccc(-n2nc(C(=O)NCC(=O)Nc3ccc(OC)c(OC)c3)c3ccccc3c2=O)cc1Cl	6.3*	31	13	0	0	3
COc1cccc(-n2c(SCC(=O)N3CCc4ccccc43)nnc2-c2ccncc2)c1	6.4*	11	5	0	0	-1
COc1cc(CN2CCCC2)cc(OC)c1OC	-1	2	-1	0	/	/
C[C@@H](O)[C@@H]1NC(=O)[C@H]2CN(C(=O)c3ccc(-c4ccccc4)cc3)CCN2C1=O	1	-9	-20	0	/	/
SMILES	GPR151 ag	TEAD-YAP inh	MITF primary	FBW7 act	GPR151 conf act	GPR119 ag
CC(C)N1C(=O)C(O)(CC(=O)c2ccc3ccccc3c2)c2ccccc21 (stereo not given)	6.2*	2	6	0	-1	-9
CC(=O)c1cc2c(cc1NC(=O)c1cccc(Br)c1)OCCO2	5.6*	13	18	0	0	-2
O=C1Nc2ccccc2/C1=C/c1nc2ccccc2c(=O)n1-c1cccc([N+](=O)[O-])c1	1	17	9	0	/	/
C=COCC(COC=C)(COC=C)COC=C	5.2*	1	14	0	1	1
Cc1cc(N2CCC(C)CC2)nc2ccc(N)cc12	7.4*	-35	1	0	-1	-2
CC(=O)c1cccc(NC(=O)COc2ccc(C(C)(C)C)cc2)c1	1	1	0	0	/	/
Cc1ccc(Oc2cccc([N+](=O)[O-])c2)cc1C	2	9	11	0	/	/
COc1cc(Nc2nc(NCCN3CCOCC3)c3ncn(CCN4CCCC4=O)c3n2)cc(OC)c1OC	5.7*	0	17	0	2	4
COc1ccc(CN2CCCC(O)C2)cc1OC (stereo not given)	1	11	45	0	/	/
CCOc1ccc(-n2c(CNC(=O)c3cc(OC)c(OC)c(OC)c3)nnc2SCC(=O)Nc2nccs2)cc1	-1	-6	2	0	/	/
FC(F)(F)c1cc(-c2ccccc2)n(-c2cc(N3CCCCC3)ncn2)n1	5.4*	0	3	0	0	-8
COC(=O)c1cccc(NC(=O)COc2cc(C)ccc2C(C)(C)C)c1	0	2	14	0	/	/
O=C(c1ccsc1)N1CCc2ccc(NC(=O)C3(c4ccccc4)CC3)cc2C1	5.9*	7	10	0	-1	-8
O=C(CCCn1c(=S)[nH]c2ccccc2c1=O)Nc1cccc2c1CCCC2	5.5*	-5	1	0	0	12
CC(C)(C)NC(=O)c1ccccc1NC(=O)CCc1ccccc1	3	-7	1	0	/	/
C[C@H]1CC[C@@]2(OC1)O[C@H]1C[C@H]3[C@@H]4CC[C@@H]5C[C@@H](O)CC[C@]5(C)[C@H]4CC[C@]3(C)[C@H]1[C@@H]2C	5.6*!	9	9	0	1	-8
CC1CN(CC(=O)NCc2nc(-c3ccccc3)cs2)Cc2cc(Cl)ccc2O1 (stereo not given)	2	1	16	0	/	/
CCCNC(=O)CCCOc1ccc(Cl)cc1Cl	13*	-4	12	0	-1	3
CN1CCN(CCCCOc2ccccc2C=O)CC1	0	3	16	0	/	/
CN(C)CCC(Oc1ccc(F)cc1)c1ccc(S(C)(=O)=O)cc1 (stereo not given)	5.6*	6	34	0	0	10
CCn1c(Cc2ccc(OC)cc2)nnc1SCC(=O)Nc1nccs1	-1	2	1	0	/	/
COc1ccc(CC(=O)NCC2CCCN(Cc3ccccc3C)C2)cc1 (stereo not given)	0	-4	2	0	/	/
COCCCN1C(=O)C2C(C(=O)Nc3cccc(SC)c3)C3C=CC2(O3)C1C(=O)NC1CCCCC1 (stereo not given)	5.8*	-8	11	0	0	1
